Screens (PubChem BioAssay)
BoNT A protease: inhibitors of Botulinum neurotoxin A light chain protease | actives 0.17% (n = 360,000) | AID 588499 | inhibition, % at 10 µM | multiplex microsphere protease substrate cleavage, flow cytometry; also: plate controls were buffer without enzyme for full effect and enzyme alone for no effect
GDH-TPI counter: counter-screen for M. tuberculosis FBA inhibitors: GDH-TPI coupled enzymes. GDH-TPI coupled enzyme counterscreen, NADH absorbance. inhibition, % at 4.8 µM. actives 1.2% (n = 360,000); in the data active = inhibition above about 30%;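 also: 0% = DMSO wells and 100% = wells lacking the enzyme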
Autofluor counter: flagged as autofluorescent in microsphere protease counterscreen | actives 3.1% (n = 360,000) | compound autofluorescence counterscreen, microsphere flow cytometry; active compounds read high | fluorescence intensity (test concentration not listed); in the data active = fluorescence intensity above about 16000; inconclusive = no clear call, values can overlap the other calls
Mtb FBA inh: Mtb fructose-bisphosphate aldolase inhibition | inhibition, % at 1 µM | actives 2.3% (n = 360,000) | purified M. tuberculosis FBA, fluorescence read-out | P9WQA3; in the data active = inhibition above about 27%;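 also: 0% = vehicle and 100% = reference inhibitor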
Target sequence (P9WQA3 whole entry, looked up): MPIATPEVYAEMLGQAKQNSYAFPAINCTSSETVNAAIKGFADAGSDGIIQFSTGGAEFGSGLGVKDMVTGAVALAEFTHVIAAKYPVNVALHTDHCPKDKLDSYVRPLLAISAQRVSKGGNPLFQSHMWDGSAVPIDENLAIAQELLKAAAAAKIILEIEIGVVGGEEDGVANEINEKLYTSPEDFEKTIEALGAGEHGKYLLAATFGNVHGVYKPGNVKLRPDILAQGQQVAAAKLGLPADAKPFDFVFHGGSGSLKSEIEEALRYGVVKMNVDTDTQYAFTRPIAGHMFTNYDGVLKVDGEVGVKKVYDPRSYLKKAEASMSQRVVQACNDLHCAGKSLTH
Anthrax LF prot: blocks Bacillus anthracis lethal factor protease. P15917. multiplex microsphere protease cleavage assay, LF. inhibition, % at 10 µM. actives 0.12% (n = 360,000); also: plate controls were buffer without enzyme for full effect and enzyme alone for no effect
BoNT F protease: inhibitors of Botulinum neurotoxin F light chain protease. inhibition, % at 10 µM. Multiplex microsphere protease cleavage assay, flow cytometry. actives 0.22% (n = 360,000); in the data active = inhibition above about 35%, passing the limit was not always enough; inconclusive = no clear call, values can overlap the other calls; also: plate controls were buffer without enzyme for full effect and enzyme alone for no effect
An asterisk follows results filed as active; ? = inconclusive; . = no result given; + = active, no number. Hits are enriched below; roughly 6.6% of the tested compounds scored in any of these assays. Rule as the data show it, unless noted: active = inhibition above about 30%; inconclusive = no clear call, values can overlap the other calls; inactive = below that.

SMILES | BoNT A protease | GDH-TPI counter | Autofluor counter | Mtb FBA inh | Anthrax LF prot | BoNT F protease
CCN1C(=O)[C@H]2[C@@H](c3ccc(SC4CCCCC4)c(OC)c3)N3CCCC[C@@]3(C(=O)OC)[C@H]2C1=O | 0 | -8 | 4175 | -1 | -8 | -4
CNc1nc(N)c([N+](=O)[O-])c(NCc2ccccc2)n1 | -1 | 42* | 9252 | -2 | -3 | -2
CC1(c2ccncc2)Nc2ccccc2-c2nc3ccccc3n21 (stereo unspecified) | -1 | 8 | 10253 | 158* | -3 | -15
COc1ccc(C(=O)c2oc3ccccc3c2NC(C)=O)cc1 | 0 | 33* | 6907 | 0 | 0 | 1
Cc1ccc2c(c1)sc1nncn12 | 0 | -1 | 3686 | -1 | 4 | 3
O=C(Cn1nnc(-c2cccs2)n1)N1CCc2ccccc2C1 | 1 | 5 | 21633* | 1 | -12 | 2
O=C(Nc1cccnc1)c1cc2nc(C3CC3)cc(C(F)(F)F)n2n1 | 1 | 5 | 2815 | 2 | 2 | 0
CC(=O)Nc1nc2n(n1)C(c1ccc(Cl)cc1)C=C(C)N2 (stereo unspecified) | -1 | 12 | 2645 | 119* | -2 | -8
CCCSc1ccc([C@@H]2[C@H]3C(=O)N(CC)C(=O)[C@H]3[C@]3(C(=O)OC)CCCCN23)cc1 | -7 | 4 | 22612* | -3 | 1 | 22
Nc1c(S(=O)(=O)c2cc(Cl)ccc2Cl)c2nc3ccccc3nc2n1CCN1CCOCC1 | ? | 20 | 24321* | 13 | -1 | 2
N#Cc1cnn2ccc(-c3ccc4c(c3)CCC4)nc12 | 0 | 13 | 3371 | 141* | -8 | 2
O=C(Cc1cscn1)c1ccc(O)cc1O | -2 | 38* | 5189 | -1 | 0 | -31
CC(NC(=O)C(=O)NCCN1CCN(C(=O)c2ccc([N+](=O)[O-])cc2)CC1)c1ccccc1 (stereo unspecified) | 0 | -2 | 5701 | 6 | -4 | 6
COCC(=O)O[C@]1(CCN(C)CCCc2nc3ccccc3[nH]2)CCc2cc(F)ccc2[C@@H]1C(C)C | 1 | 6 | 6207 | 0 | -5 | -8
COc1ccccc1CNC(=O)C1CCCN(S(=O)(=O)c2cnc[nH]2)C1 (stereo unspecified) | 0 | 8 | 6876 | -1 | -4 | 5
CSCC[C@H](NC(=O)OC(C)(C)C)c1nnc(SCC(=O)N(C)C)o1 | 0 | 8 | 5920 | 1 | -2 | 0
O=C(C1CC(=O)N(c2ccc(F)cc2)C1)N1CCN(c2ccc(F)cc2)CC1 (stereo unspecified) | -2 | 4 | 4604 | 4 | 6 | -6
COc1nc(OC)nc(N2CCC(C(=O)Nc3cccc4c3CCCC4)CC2)n1 | 0 | 15 | 15828 | 2 | -3 | 0
O=C1C2ON(c3ccccc3)C(c3ccncc3)C2C(=O)N1c1ccc(N2CCOCC2)cc1 (stereo unspecified) | 0 | 10 | 4223 | 4 | -7 | -1
O=C(O)c1cccc(NS(=O)(=O)/C=C/c2ccccc2)c1 | 2 | -13 | 19766* | 0 | -6 | 0
Cc1ccc(N=C2NC(=O)/C(=C\c3ccsc3)S2)c(C)c1 | -1 | 33* | 10087 | -3 | -2 | 4
S=C(NCc1ccccc1)N1CCN(C(=S)NCc2ccccc2)CC1 | 0 | -11 | 3448 | 3 | -3 | 6
Cc1cccc(C(=O)C2CCN(S(=O)(=O)c3cccc(C(=O)O)c3)CC2)c1 | -1 | 4 | 5199 | 1 | -1 | -3
Cc1cc2c(n1-c1ccc(Cl)cc1)CC(C)(C)CC2=O | -1 | 5 | 19623* | 0 | -7 | -6
CCOC(=O)CC(=O)CSc1nc2ccccc2c(=O)n1-c1ccc(C(=O)NCCOC)cc1 | -1 | 15 | 16847* | -4 | -2 | -1
SMILES | BoNT A protease | GDH-TPI counter | Autofluor counter | Mtb FBA inh | Anthrax LF prot | BoNT F protease
O=C(Nc1ccc(C(F)(F)F)cc1)C1CCCN1S(=O)(=O)c1cccc2cccnc12 (stereo unspecified) | -1 | 10 | 16378* | -1 | -9 | -6
Cc1nn(-c2cc(N3CCCCC3)ccc2[N+](=O)[O-])c(=O)c2ccccc12 | ? | 0 | 21077* | -8 | 2 | 0
Cc1cccc(-n2c3nc(=O)[nH]c(=O)c-3cc3c(C)nn(-c4ccccc4)c32)c1C | 1 | 12 | 2270 | + | 8 | 7
Cc1cccc(NC(=O)CSc2nnc(-c3cc(C)[nH]n3)n2N)c1 | 1 | . | 5222 | . | 0 | 3
CC(=O)Nc1ccc(S(=O)(=O)N(C)c2ccccc2)cc1 | -2 | -6 | 9834 | 5 | -4 | -24
C=CCSc1ncccc1C(=O)NCc1ccc(C)cc1 | 2 | -3 | 19941* | -1 | -2 | 0
COc1ccc(-c2cc(C(=O)N3CCCC(C(F)(F)F)C3)c3ccccc3n2)cc1OC (stereo unspecified) | -2 | 14 | 5672 | 4 | 0 | 0
Cc1ccc2c(C)c(C(=O)Nc3cccnc3)oc2c1C | -5 | -3 | 3880 | -2 | 17 | ?
CCC(C)NC(=O)CCNS(=O)(=O)c1ccc(Br)cc1 (stereo unspecified) | 4 | 0 | 21722* | -1 | -4 | 2
